These results are taken from PubChem BioAssay AID590 (National Center for Advancing Translational Sciences (NCATS), 2007).

In all, about 59,000 compounds went through this assay and about 6,500 (11%) were called active. Another 15% or so got no clear call; they are omitted. Cut-off read from the data, not from the text of the source: active = max dye-equivalent concentration above about 10 nM; inconclusive = mostly about 1.1 nM to 9.6 nM; inactive = weaker than that. The full list was thinned out, with actives kept by preference.

A short description of this assay: qHTS Assay for Spectroscopic Profiling in A350 Spectral Region. The note with it: Compound autofluorescence, 340/450 nm, Alexa 350 dye-equivalents; hits give high values.
For the molecule `Cc1ccc(-n2ncc3c(N4CCN(c5ccc(F)cc5)CC4)ncnc32)c(C)c1`, the max dye-equivalent concentration entry was “inactive”.
In the case of `Cc1oc2nc(SCC(=O)NCc3cccnc3)nc(N)c2c1C` it was “inactive”; in that of `Cn1c(-c2ccco2)nc2cc3ccccc3cc21`, 1100 nM (active); in that of `CC(=O)c1cc(C#N)c(SCC(=O)C(C)(C)C)nc1C`, “inactive”.
In the case of `O=S(=O)(NCCOc1cccc2cccnc12)c1ccc(F)cc1`, the max dye-equivalent concentration entry was “inactive”.
Under `O=C(CSc1nc2ncccc2[nH]1)Nc1ccc2c(c1)OCCO2` stands “inactive”; under `CC(C)CCNc1nc(N2CCCC2)c2c(c1C#N)CCN(C)C2`, 33 nM (active); under `CCOC(=O)c1sc(=S)n(-c2cccc(OC)c2)c1N`, “inactive”.
Take `COCCOC(=O)C1=C(C)Nc2nc(C)nn2C1c1ccccc1` (stereo not drawn): the max dye-equivalent concentration result was “inactive”.
In the case of `CCc1nnc(NC(=O)C2CCCN2S(=O)(=O)c2ccccc2)s1` (stereo not drawn) it was 16 nM (active).
In the case of `CC(Sc1nncn1C)C(=O)Nc1ccccc1-c1ccccc1` (stereo not drawn), the max dye-equivalent concentration result is “inactive”.
Under `CC(=O)Nc1ccc(S(=O)(=O)Nc2nc3n(n2)C(c2ccccc2)CC(=O)N3)cc1` (stereo not drawn) stands “inactive”; under `CCOc1ccc(NC(=O)CC2NCCNC2=O)cc1` (stereo not drawn), “inactive”; under `CCC(=O)Nc1ccc(C(=O)Nc2ccc3c(c2)C(=O)N(CC2CCCO2)C3=O)cc1` (stereo not drawn), 150 nM (active).
Under `CC(C)NC(=O)N1CCCC2(CCN(C(=O)c3cccn3C)CC2)C1` stands “inactive”; under `Cc1noc(NS(=O)(=O)c2ccc(N3CC(O)=C(c4ccccc4)C3=N)cc2)c1C`, “inactive”; under `c1cc(-n2cnnn2)ccc1NC1=NCCC1`, “inactive”.
Under `FC(F)(F)c1cc(-c2cccs2)nc(NCc2ccco2)n1` stands 16 nM (active); under `CC(=O)C1C(c2cccc(Oc3ccccc3)c2)NC(=O)NC1(O)C(F)(F)F` (stereo not drawn), “inactive”; under `O=C(CCOc1ccccc1)NCc1ccccc1`, “inactive”.
With `CC(=O)N(Cc1cccs1)C1CCOC(C)(C)C1` (stereo not drawn), the max dye-equivalent concentration result was “inactive”.
Take `Cc1ccc2nc(S(=O)(=O)O)[nH]c2c1`: the max dye-equivalent concentration result is “inactive”.
In the case of `COc1ccccc1CNc1ncnc2ccc(-c3c(C)noc3C)cc12` it was “inactive”; in that of `CCCCn1nnnc1NCc1cc(OC)c(OC)c(OC)c1`, “inactive”.
Turning to `Cc1ccc(NC(=O)CCN2CCc3ccccc3C2)cc1`, the max dye-equivalent concentration result was “inactive”.
With `COC(=O)[C@H](Cc1ccccc1)NC(=O)N1CC(C)OC(C)C1` (stereo partly drawn), the max dye-equivalent concentration result was “inactive”.
Under `c1ccc(-n2nnnc2N2CCOCC2)cc1` stands “inactive”; under `CCOC(=O)CSc1nnc(CNC(=O)c2cccs2)n1-c1ccccc1`, “inactive”; under `N=c1n(Cc2ccc(Cl)cc2)c2ccccc2n1CC(O)c1ccco1` (stereo not drawn), 11 nM (active).
In the case of `CC(C)c1ccc(N2CC(C(=O)Nc3nccs3)CC2=O)cc1` (stereo not drawn), the max dye-equivalent concentration result is “inactive”.
Under `COCCNC(=O)c1ccccc1-c1nc(-c2ccccc2Cl)no1` stands “inactive”; under `CCOc1ccc(CCNC(=O)C2CCN(c3ccc(N4CCOCC4)nn3)CC2)cc1OCC`, 560 nM (active).
In the case of `COc1ccc(N2CCN(C3CC(=O)N(c4ccc5c(c4)OCCO5)C3=O)CC2)cc1` (stereo not drawn) it was “inactive”; in that of `CCC(Oc1ccccc1)C(=O)NCc1cccnc1` (stereo not drawn), “inactive”; in that of `Cc1ccc(S(=O)(=O)NCc2nc3ccccc3c(=O)n2N)cc1`, “inactive”.
Regarding `O=C(Cn1c(-c2ccc(Cl)cc2)noc1=O)N1CCN(c2ccccc2F)CC1`, the max dye-equivalent concentration result was “inactive”.
For the molecule `Cc1ccsc1C(=O)OCC(=O)c1cc2ccccc2o1`, the max dye-equivalent concentration entry is “inactive”.
With `Cc1ccccc1NC(=O)c1cc(S(=O)(=O)N2CCOCC2)cs1`, the max dye-equivalent concentration entry was “inactive”.
As for `COc1cccc(Cn2c(=O)c(-c3cc(F)cc(F)c3)nc3cnc(OC)nc32)c1`, the max dye-equivalent concentration result was “inactive”.
As to `COc1cccc(N2C(=O)CC(N3CCN(S(=O)(=O)c4ccccc4)CC3)C2=O)c1` (stereo not drawn), the max dye-equivalent concentration result is “inactive”.
As for `Cc1noc(C)c1CSc1nc2cc(S(=O)(=O)N3CCOCC3)ccc2o1`, the max dye-equivalent concentration entry was “inactive”.
On to `O=c1ccn(Cc2ccccc2Cl)cc1`, for which the max dye-equivalent concentration entry is “inactive”.
In the case of `CC(C)(C)c1ccc(C(=O)CSc2ncn[nH]2)cc1` it was “inactive”.
Take `C=CCNc1nnc(C)c2ccccc12`: the max dye-equivalent concentration result is “inactive”.
Under `c1ccc(CNc2ncncc2-c2cccnc2)cc1` stands “inactive”.
On to `CCOc1ccccc1NC(=O)Nc1cc(OC)ccc1OC`, for which the max dye-equivalent concentration entry is “inactive”.
Turning to `O=C(Nc1cccc(OCC(=O)N2CCOCC2)c1)C1CCCCC1`, the max dye-equivalent concentration result was “inactive”.
Under `c1ccc(-c2cn3cccnc3n2)cc1` stands 4800 nM (active).
Regarding `CCNc1ncc2ncc(=O)n(Cc3cccc(OC)c3)c2n1`, the max dye-equivalent concentration is 16 nM (active).
Take `c1cnc(NC2C3CC4CC(C3)CC2C4)nc1` (stereo not drawn): the max dye-equivalent concentration result was “inactive”.
Under `O=C(CSc1nc2cc3c(cc2c(=O)n1CCC1=CCCCC1)OCO3)NCc1ccco1` stands “inactive”; under `O=c1[nH]c(=O)c2nc3ccccc3nc2[nH]1`, 200 nM (active); under `O=C(CN(CC1CCCO1)C(=O)CNS(=O)(=O)c1ccccc1)NCc1ccccc1` (stereo not drawn), “inactive”.
In the case of `O=C(Oc1ccc2c(c1)CCC2)N1CCOCC1` it was “inactive”; in that of `COC(=O)N1CCC2(CCCN(c3ccncc3)C2)CC1`, “inactive”.
For the molecule `N#Cc1cccc(-c2ccc3ncnc(NCc4cccs4)c3c2)c1`, the max dye-equivalent concentration result is “inactive”.
In the case of `COCCNC(=O)CN(C(=O)CCC(=O)Nc1cc(C)on1)c1ccc(C)cc1C`, the max dye-equivalent concentration entry is “inactive”.
In the case of `CC(=O)c1nc(N2C(=O)C3CC=C(C)CC3C2=O)sc1C` (stereo not drawn) it was “inactive”.
As for `COc1ccc(-c2ccc(-c3noc(-c4ccncc4)n3)c(OC)n2)cc1`, the max dye-equivalent concentration was 24 nM (active).
Take `CCOc1ccccc1N(CC(=O)NC1CCCCC1)C(=O)CCCC(=O)Nc1ccccn1`: the max dye-equivalent concentration result is “inactive”.
In the case of `CCOC(=O)c1c(NC(=O)CSc2nnc(Cc3csc(N)n3)n2C)sc(C)c1C` it was “inactive”.
In the case of `NC(=O)CSc1oc(-c2cccs2)nc1S(=O)(=O)c1ccccc1` it was “inactive”.
Under `Cc1cc(C(=O)OCC(=O)c2c(N)n(C)c(=O)n(C)c2=O)c(C)o1` stands “inactive”; under `COc1ccc(C2C(C(=O)N3CCN(c4ccc(OC)cc4)CC3)c3ccccc3C(=O)N2C)cc1` (stereo not drawn), “inactive”.
For the molecule `CC(C)c1nnc(NC(=O)C2CCCN2S(=O)(=O)c2ccc(Cl)cc2)s1` (stereo not drawn), the max dye-equivalent concentration entry is “inactive”.
Turning to `CC(=O)Nc1ccc(-c2cn3cccnc3n2)cc1`, the max dye-equivalent concentration was 6300 nM (active).
Under `COC(=O)c1ccc(NC(=O)CSc2nnc(-c3ccncc3)n2C)cc1` stands “inactive”; under `CN(C)CCCn1c2ccccc2c2cnccc21`, “inactive”.
Consider `COC(=O)c1sc(NC(=O)c2ccc(OC)cc2OC)nc1C`, for which the max dye-equivalent concentration result was “inactive”.
With `Cn1c(NC(=O)c2ccco2)c(-c2ccccc2Cl)c(=O)c2ccccc21`, the max dye-equivalent concentration result is “inactive”.
As for `CS(=O)(=O)N1CCC2(CCN(c3ccncc3)CC2)CC1`, the max dye-equivalent concentration result is “inactive”.
In the case of `Cc1noc(C)c1C(=O)Nc1ccccn1` it was “inactive”.
Turning to `Cc1c(S(=O)(=O)O)ccc(N=Nc2c(O)c(C(=O)O)cc3ccccc23)c1Cl`, the max dye-equivalent concentration is 12 nM (active).
Turning to `O=C(c1cc(C(F)(F)F)cc(C(F)(F)F)c1)N1CCC[C@@]2(CCN(c3ccccn3)C2)C1`, the max dye-equivalent concentration result is “inactive”.
As to `Cc1cc(C(=O)OCC(=O)NCc2ccco2)c(C)n1-c1ccccc1`, the max dye-equivalent concentration result was “inactive”.
Under `O=C(NCc1ccccn1)c1cc2ccccc2oc1=O` stands 21 nM (active); under `O=C(Nc1c(-c2ccccc2)nc2c(Br)cc(Br)cn12)c1ccco1`, “inactive”.
Under `CCCC(=O)Nc1nnc(CC(=O)OCC)s1` stands “inactive”; under `Cc1nnc(C)n1/N=C/c1ccc(C(C)C)cc1`, “inactive”.
In the case of `CCc1nc2ccccc2n(CCOCCOCCn2c(=O)c(CC)nc3ccccc32)c1=O` it was 45 nM (active); in that of `O=C(c1cnccn1)N1CCC[C@@]2(CCN(Cc3ccncc3)C2)C1`, “inactive”.
As to `CC1(C)Cc2c(C#N)c(SCc3nc4ccccc4[nH]3)nc(N3CCOCC3)c2CO1`, the max dye-equivalent concentration was 23 nM (active).
As to `CC1Cc2cc(/C(O)=C3\C(=O)C(=O)N(CCN4CCOCC4)C3c3ccccc3F)ccc2O1` (stereo not drawn), the max dye-equivalent concentration result is “inactive”.
On to `CCOC(=O)CNC(=O)CSc1nnc(COc2ccc(Cl)cc2)n1CC`, for which the max dye-equivalent concentration entry was “inactive”.
Under `CCOc1cc(N2CCOCC2)c(OCC)cc1NC(=O)COc1cccc2cccnc12` stands 19 nM (active); under `Cc1ccc(-c2nnn(CC(=O)N(CCO)C(C(=O)NC(C)(C)C)c3ccncc3)n2)cc1` (stereo not drawn), “inactive”; under `COc1ccc(S(=O)(=O)NC(CC(=O)NCc2ccccc2OC)c2ccco2)cc1` (stereo not drawn), “inactive”.
Under `CC(=O)c1c(N)n(C)c(=O)n(C)c1=O` stands “inactive”; under `CC(=O)c1cccc(NC(=O)N2CCCC2C(=O)NCCC(C)C)c1` (stereo not drawn), “inactive”; under `O=C(Nc1nc2cc3c(cc2s1)OCCO3)c1cccc(S(=O)(=O)N2CCOCC2)c1`, 15 nM (active).
For the molecule `Cc1ccc(NC(=O)N2CCC(C(=O)NCc3ccc(F)cc3)CC2)cc1`, the max dye-equivalent concentration entry was “inactive”.
Turning to `CCOc1cccc(NC(=O)C2CCCN(S(=O)(=O)c3ccc(OC)cc3)C2)c1` (stereo not drawn), the max dye-equivalent concentration result was “inactive”.
Under `COc1ccc(S(=O)(=O)N2CCCC(C(=O)N3CCN(C)CC3)C2)cc1C` (stereo not drawn) stands “inactive”.
Regarding `c1nc(COc2nsnc2N2CCOCC2)cs1`, the max dye-equivalent concentration entry was “inactive”.
On to `COc1ccc(CCNS(=O)(=O)c2ccc(C(=O)NCc3ccco3)cc2)cc1OC`, for which the max dye-equivalent concentration result was “inactive”.
`CCOc1ccc2[nH]c(=O)c(C(c3nnnn3CCOC)N3CCOCC3)cc2c1` (stereo not drawn): the max dye-equivalent concentration is 690 nM (active).
Under `O=C(O)c1cscn1` stands “inactive”.
In the case of `Cc1cc(C)c(C#N)c(SCS(=O)c2ccc(C(C)(C)C)cc2)n1` (stereo not drawn) it was “inactive”.
In the case of `O=C(O)[C@@H]1[C@@H](C(=O)O)[C@]23C[C@@]2(C(=O)O)[C@]2(C(=O)O)CCC3=C3CCCC312` it was “inactive”; in that of `CC12CCC(C(=O)N3CCN(c4ncccn4)CC3)(c3nc4ccccc4nc31)C2(C)C` (stereo not drawn), “inactive”; in that of `CCOC(=O)c1cc2sccc2n1Cc1ccc(C#N)cc1`, “inactive”.
As for `CNC(=O)C1CC(=O)N(Cc2ccc3c(c2)OCO3)C(=Nc2ccc(F)cc2)S1` (stereo not drawn), the max dye-equivalent concentration result was “inactive”.
In the case of `NS(=O)(=O)c1cc2c(cc1Cl)NC(C(Cl)Cl)NS2(=O)=O` (stereo not drawn) it was 7200 nM (active); in that of `O=C(NC1CC2CCCC(C1)N2C(=O)N1CCCCC1)C1CCCCC1` (stereo not drawn), “inactive”.
Consider `CC(=O)c1c(C)n(-c2ccc(N(C)C)cc2)c2ccc(OCC(N)=O)cc12`, for which the max dye-equivalent concentration result is “inactive”.
In the case of `CCN(CC)S(=O)(=O)c1cccc(C(=O)Nc2cc(C)nn2-c2nc(C)cc(C)n2)c1` it was “inactive”.
In the case of `Fc1ccc(-c2ccc(-c3nn4c(-c5ccco5)nnc4s3)o2)cc1` it was 68 nM (active); in that of `Cc1nc2cnc(Nc3ccccc3)nc2n(C[C@H]2CCCO2)c1=O`, “inactive”.
